GSH fluor – compound fluoresces at 488/530 nm on GSH beads | fluorescence (KMESF) at 10 µM | actives 0.25% (n = 190,000) | GSH beads flow cytometry, compound fluorescence 488/530 nm; active compounds read high; in the data active means fluorescence above about 89;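 further: glutathione beads carrying GST-tagged Bcl family fusion proteins plus one bare bead set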
Avidin bead fluor – compound fluoresces at 488/530 nm on avidin beads; compound fluorescence 488/530 nm, flow cytometry; active compounds read high; fluorescence (KMESF) at 10 µM; actives 0.38% (n = 220,000); AID 1775; in the data active means fluorescence above about 47
EP2 antag – blocks the human prostaglandin E2 receptor EP2; P43116; C6 glioma cells expressing human EP2, cAMP TR-FRET; cells stimulated with saturating PGE2; inhibition, % at 25 µM; actives 0.52% (n = 260,000);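 active means percent inhibition above 40 after rounding to a whole number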;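 further: rat C6 glioma host cells with rolipram phosphodiesterase inhibitor present; the protocol text gives 20 µM as final concentration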
Target sequence (P43116 whole entry, looked up): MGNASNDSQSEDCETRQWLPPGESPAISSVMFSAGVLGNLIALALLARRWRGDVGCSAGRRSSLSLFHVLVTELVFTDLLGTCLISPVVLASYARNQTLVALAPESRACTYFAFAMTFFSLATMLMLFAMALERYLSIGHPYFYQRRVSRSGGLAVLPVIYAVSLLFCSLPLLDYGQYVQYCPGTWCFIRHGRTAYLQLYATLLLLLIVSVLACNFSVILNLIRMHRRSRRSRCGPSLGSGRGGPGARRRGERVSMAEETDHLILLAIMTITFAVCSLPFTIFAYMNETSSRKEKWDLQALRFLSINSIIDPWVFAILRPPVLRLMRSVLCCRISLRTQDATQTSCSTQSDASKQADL
HMGR II inh – blocks class II HMG-CoA reductase of Enterococcus faecalis; purified E. faecalis HMGR, NADPH absorbance 340 nm kinetic; inhibition, % at 10 µM; actives 0.41% (n = 190,000); AID 1066;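 active means inhibition above a set limit, the median over all tested compounds plus 3 SD, cut at about 9.5% in these data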;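 further: enzyme runs in reverse so mevalonate oxidation gives rising NADPH absorbance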
EP2 mod – modulates human prostaglandin E2 receptor EP2 signaling; P43116; EP2-expressing cells, cAMP HTRF FRET, PGE2 co-stimulation; induction, % at 25 µM; actives 0.83% (n = 260,000); AID 940;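 active means compounds whose cAMP rise, as percent of the full-agonist control response, exceeds 60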;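 further: rat C6 glioma line stably carrying human EP2 under a CMV promoter; the protocol text gives 20 µM as final concentration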
A number is an active result; n = inactive; x = not tested or not shown. Shown are actives, neighbours in structure and some others; about 2.1% of the full set was active somewhere.

SMILES	GSH fluor	Avidin bead fluor	EP2 antag	HMGR II inh	EP2 mod
CCCCOc1ccc(Br)cc1/C(C)=N/NC1=NCCN1	n	n	n	n	n
O=C(Nc1ccncc1)c1cn(-c2ccccc2)nc1-c1cccs1	n	n	x	13.4	n
COc1cccc(C2=NN(C(=O)c3ccccc3)C(O)(C(F)(F)F)C2)c1 (stereo unspecified)	n	n	x	n	64.5
CCc1cccc(C)c1NC(=O)CSc1nc2cc3c(cc2cc1C)OCCO3	x	x	n	x	n
Cc1cc(C=O)c2c(c1)C=CC1(Oc3ccccc3C(=O)N1C)O2 (stereo unspecified)	n	n	x	18.6	n
Oc1c(Br)cc(Br)c2cccnc12	x	x	n	x	n
O=C1OCCN(Cc2ccccc2)C1=O	x	x	n	x	n
C=CCNC(=S)NNC(=O)C(CCCC)CC(O)COCC(C)C (stereo unspecified)	x	n	120.0	x	n
Cc1ccc(-c2nc3cc(N)ccc3o2)cc1	n	n	x	n	n
Cc1ccc(C(=O)NCCc2ccncc2)cc1	n	n	n	11.9	n
CSc1ncnc2c1ncn2CC(=O)[C@@H]1CC[C@@H]2[C@H]3CCC4=CC(=O)CC[C@@]4(C)[C@@H]3CC[C@]21C	x	x	64.1	x	n
NC(=O)Nc1ccc(Nc2ccccc2)cc1	x	n	n	x	n
O=C(Nc1ccc(Oc2ccccc2)cc1)c1ccc(Cn2c(=O)[nH]c3ccsc3c2=O)cc1	n	n	n	20	n
CCCCCCc1cc2cc(-c3nnc(-c4ccccc4OC)o3)c(=O)oc2cc1O	248	n	n	n	n
CN1c2ncccc2C(=O)NC12CCN(C(=O)c1n[nH]c3c1CCC3)CC2	x	x	n	x	n
N#Cc1c(SCC(N)=O)nc(-c2ccccc2)c2c1CCCC2	n	n	n	n	n
CCCCC[C@H](CC(=O)O)C(=O)O	x	x	n	x	n
COc1cccc(CC(=O)Nc2nc(-c3cc(OC)ccc3OC)cs2)c1	n	n	n	12.2	n
Fc1ccccc1Cn1nnc2c(NCCN3CCCCC3)ncnc21	x	x	n	x	n
COC(=O)[C@]1(C)CCC[C@]2(C)c3ccc(C(C)C)cc3C(=O)CC12 (stereo partly specified)	x	x	n	x	n
COC(=O)CSc1nc2c(c(-c3ccc(O)cc3)c1C#N)CCCC2	n	n	n	n	62
Fc1ccc(-c2n[nH]c3c2CNCC3)cc1	x	x	n	x	n
Nc1nc2c(C(=O)NCc3cccs3)nnn2c2cccc(Cl)c12	x	x	49	x	n
CCOc1ccc2[nH]c(=O)c(CN(C(=O)c3cccc(F)c3)C3CCCC3)cc2c1	x	x	n	x	n
COCCNC(=O)C1(C)Oc2ccccc2NC1=O (stereo unspecified)	260	n	n	n	n
SMILES	GSH fluor	Avidin bead fluor	EP2 antag	HMGR II inh	EP2 mod
CSc1nc(-c2ccccc2)c2cc(Cl)ccc2n1	n	n	n	n	62
C[C@]12CC[C@H]3[C@@H](CCC4=CC(=O)CC[C@@]43C)[C@@H]1CC[C@@H]2C(=O)CO	n	x	n	n	n
Cc1ccc(NC(=O)c2cccs2)cc1NC(=O)c1ccccc1	x	x	n	x	n
CC(O)C1C(=O)OC2(C)CC(C)(C)NC(=S)N12 (stereo unspecified)	119	n	n	n	n
CN1C(=O)c2ccccc2OC1(C)Cc1ccccc1 (stereo unspecified)	n	n	n	n	n
COc1ccc(OC)c(NC(=O)CSc2n[nH]c(C)n2)c1	x	x	n	x	n
COc1ccc(CNC(=O)C2CSC(c3ccc(OC)cc3)N2C(C)=O)cc1 (stereo unspecified)	n	123	n	n	n
CC(=O)CC1=NC(C)(C)Cc2ccccc21	n	n	n	12.1	n
CCc1nc(N2CCCCC2C)c2oc3ccccc3c2n1 (stereo unspecified)	n	n	n	n	n
COc1ccc2[nH]c(=O)c(CN(Cc3cccs3)S(=O)(=O)c3ccc(C(C)=O)cc3)cc2c1	x	x	66	x	n
CCc1cc2c(C)cc(C)cc2nc1SCC(=O)NCc1ccc2c(c1)OCO2	x	x	n	x	72
[O-][n+]1cccc2c(Br)cc(Br)c(O)c21	n	n	n	9.9	n
CCCN(CCC)C(=O)c1ccc2c(=O)n(Cc3ccco3)c(=S)[nH]c2c1	n	n	n	n	n
Cc1ccsc1CN(CCCN1CCOCC1)Cc1ccsc1	x	x	n	x	n
CCOC(=O)CSc1nc2cc(OCC)ccc2cc1C#N	n	n	n	n	n
Cc1cc(C)n2nc(C(=O)N3CCCC34CC=CC4)cc2n1	x	x	n	x	n
CC(C)C1C(C#N)=C(N)Oc2n[nH]c(-c3ccc4ccccc4c3)c21 (stereo unspecified)	n	n	133.1	n	n
CC(C)CNC(=O)c1ccccc1NC(=O)c1ccc(CN2CCOCC2)cc1	n	48	n	n	n
O=C(O)CCCCCN1C(=O)/C(=C\c2cn(-c3ccccc3)nc2-c2cccs2)SC1=S	x	n	n	x	n
Cn1ncc2c(=O)n(CC(=O)NC34CC5CC(CC(C5)C3)C4)cnc21	n	84	n	n	n
CN(C)c1ccc2c3c(ccc(N(C)C)c13)COC2	n	n	n	15	n
Cc1cc2cc(CN(Cc3cccnc3)C(=S)Nc3ccccc3)c(=O)[nH]c2cc1C	x	x	n	x	n
COc1ccc(CC(=O)Nc2nc(-c3cc(OC)ccc3OC)cs2)cc1	n	n	n	n	n
COc1ccc(C2=[N+]([O-])C(C)(C)N(O)C2(C)C)cc1	n	n	n	n	n
CCN(Cc1ccccc1)C(c1ccc(C)cc1)c1nnnn1C(C)(C)CC (stereo unspecified)	n	n	n	n	n
SMILES	GSH fluor	Avidin bead fluor	EP2 antag	HMGR II inh	EP2 mod
O=C(O[C@@H]1Cc2c(O)cc(O)cc2O[C@@H]1c1cc(O)c(O)c(O)c1)c1cc(O)c(O)c(O)c1	n	n	n	14.2	n
COCCNS(=O)(=O)c1ccc(S(=O)(=O)N2CCCCC2)cc1	x	x	n	x	n
NC(N)=NC(N)=Nc1cccc2ccccc12	x	n	n	x	n
COc1ccc(NC(=O)c2coc3ccccc23)cc1OC	259	n	n	x	n
COC(=O)CSc1nnc(-c2ccncc2)n1-c1ccccc1	x	x	n	x	n
CCOC(=O)NC(CC(=O)O)c1ccc(OC)c(OC)c1 (stereo unspecified)	259	n	n	n	n
CC(C)(C)C1CCC(=NNC(=O)CN(c2ccccc2)S(=O)(=O)c2ccccc2[N+](=O)[O-])CC1 (stereo unspecified)	n	53	n	n	n
CCCC(C(=O)NC(C)(C)C)N(C(=O)c1snc(C(N)=O)c1N)c1ccc2c(c1)OCCO2 (stereo unspecified)	n	47	n	n	n
CC(C)(C)n1nnnc1C(c1ccc(Cl)cc1)N1CCCc2ccccc21 (stereo unspecified)	n	n	n	n	n
COc1ccccc1Nc1nc2ccc(C)cc2cc1C#N	n	n	x	n	61.4
CCc1nn(CC(=O)NCCS(C)=O)c(=O)c2cc3ccsc3n12 (stereo unspecified)	x	x	x	x	n
CCC(c1nnnn1C(C)(C)C)N(Cc1ccco1)Cc1cc2cc(C)ccc2[nH]c1=O (stereo unspecified)	x	x	n	x	n

Bioassay records from PubChem.
